The structures appear in SMILES notation. “And” between values parts separate entries of the source, which are not always exact repeats. Equal values may be shown once. Results filed as inconclusive are left out. The source made the active and inactive calls. Calls come from the whole dose curve; as a rule, active = well fitted cell-killing curve with a large enough effect; inconclusive = small, poorly fitted or top-dose-only effect, or effect the other way; inactive = flat fitted curve, though single readings scatter. Where a SMILES comes first, the peptide text is derived from it. [ ]: non-standard residue; d: D form.

We go through 37 compounds from PubChem BioAssay (NCATS).
% is set by controls: 0 for no effect and ±100 for the full control effect; potency is the fitted concentration of half-maximal effect.

This assay concerns Tov-21-G. In words: Primary qHTS to identify gynecologic anti-cancer compounds using libraries of approved drugs and bioactive compounds (AID 1345084). Note: nearly all actives have a fitted effect of over 55% in size. The following applies: Gynecologic cancer cell panel viability, ATPlite luminescence, 48 h; series mostly up to 57.5 µM; activity change, negative = cytotoxicity: at the top concentration. The procedure, abridged:
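ATP-based viability (ATPlite), 1,000 cells/well, 16 h pre-incubation, 48 h compound at 37 C, 5% CO2, 15 min RT before read.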
A general note: qHTS replaces the single test concentration by a dilution series.
In the case of `CN1Cc2c(N)cccc2C(c2ccccc2)C1` (configuration not stated), the “activity change, negative = cytotoxicity” value is -4.79% (inactive).

Take `C(#Cc1cccc(CN2CCOCC2)c1)CCN1CCCCC1`: the “activity change, negative = cytotoxicity” value was 2.28% (inactive).

Consider `C/C=C(\C)C(=O)O[C@H]1[C@H](O)[C@]2(COC(C)=O)[C@H](O)C[C@]3(C)C(=CCC4[C@@]5(C)CC[C@H](O[C@@H]6O[C@H](C(=O)O)[C@@H](O[C@@H]7O[C@H](CO)[C@@H](O)[C@H](O)[C@H]7O)[C@H](O)[C@H]6O[C@@H]6O[C@H](CO)[C@@H](O)[C@H](O)[C@H]6O)[C@](C)(CO)C5CC[C@]43C)[C@@H]2CC1(C)C` (some centres not stated), for which the activity change, negative = cytotoxicity was 0.503% [at 11.6 µM] (inactive).

Regarding `C[C@]12C=CC(=O)C=C1CC[C@@H]1[C@@H]2[C@@H](O)C[C@@]2(C)[C@H]1CC[C@]2(O)C(=O)COC(=O)CCC(=O)O`, the “activity change, negative = cytotoxicity” value is -2.55% (inactive).

Regarding `CC1=C2[C@@H]([C@H](C)CC[C@H]2/C=C(\C)C(=O)O)[C@H](O)C1`, the “activity change, negative = cytotoxicity” value is -3.35% (inactive).

As to `CC(=O)c1c(C)cc(O[C@@H]2O[C@H](CO)[C@@H](O)[C@H](O)[C@H]2O)cc1O`, the “activity change, negative = cytotoxicity” value was -2.89% [at 38.5 µM] (inactive).

Consider `OC[C@H]1O[C@@H](OCCc2ccc(O)cc2)[C@H](O)[C@@H](O)[C@@H]1O`, for which the “activity change, negative = cytotoxicity” value was -0.333% (inactive).

Turning to `C[C@@H]1C[C@H]2[C@@H]3CCC4=CC(=O)C=C[C@]4(C)[C@@]3(F)[C@@H](O)C[C@]2(C)[C@@]1(O)C(=O)COP(=O)(O)O`, the “activity change, negative = cytotoxicity” value was 11.5% (inactive).

Regarding `CC(=O)N1CCN(NC(=O)c2ccc(F)cc2)CC1`, the “activity change, negative = cytotoxicity” value is -0.382% (inactive).

For the compound `NC(Cc1c[nH]c2ccccc12)C(=O)NC(CCC(=O)O)C(=O)O` (configuration not stated), the “activity change, negative = cytotoxicity” value is 1.11% (inactive).

`CC[C@H](/C=C/[C@@H](C)[C@H]1CC[C@H]2[C@@H]3CC=C4C[C@@H](O)CC[C@]4(C)[C@H]3CC[C@]12C)C(C)C`: the activity change, negative = cytotoxicity was 16.8% [at 6.55 µM] (inactive).

Take `CCOc1ccc(C(Nc2ccccn2)c2ccc3ccc(C)nc3c2O)cc1C` (configuration not stated): the “activity change, negative = cytotoxicity” value was -3.86% (inactive).

For `COc1cc(C2Oc3c(OC)cc(/C=C/C(=O)OC[C@H]4O[C@@H](OC(C)(C)C(=O)O)[C@H](O)[C@@H](O)[C@@H]4O)cc3C2CO)ccc1O` (some centres not stated), the “activity change, negative = cytotoxicity” value was 7.36% [at 25.3 µM] (inactive).

On to `COC1=CC(=O)C[C@@H](C)[C@]12Oc1cc(OC)cc(OC)c1C2=O`, for which the “activity change, negative = cytotoxicity” value is -2.16% [at 38.5 µM] (inactive).

Regarding `COc1c(C)c(OCC=C(C)C)cc2c1C(=O)NC2=O`, the “activity change, negative = cytotoxicity” value was 0.71% (inactive).

In the case of `C[C@]12CCC(=O)C=C1[C@@H](O)C[C@@H]1[C@@H]2[C@@H](O)C[C@@]2(C)[C@H]1CC[C@]2(O)C(=O)CO`, the “activity change, negative = cytotoxicity” value is 1.59% (inactive).

In the case of `CC(=O)O[C@H]1C[C@@H]2[C@]3(CC[C@]4(C)[C@@H](C5(C)CCC(C(C)(C)O)O5)[C@@H](O)C[C@@]24C)C[C@@]32CC[C@H](O[C@@H]3OC[C@@H](O)[C@H](O)[C@H]3O)C(C)(C)[C@H]12` (some centres not stated), the “activity change, negative = cytotoxicity” value is -2.13% [at 25.3 µM] (inactive).

For the compound `COc1cc(C[C@H]2COC(=O)[C@@H]2Cc2ccc(O)c(OC)c2)ccc1O`, the “activity change, negative = cytotoxicity” value was 6.47% [at 38.5 µM] (inactive).

On to `CCC(=O)NS(=O)(=O)c1ccc(-c2c(-c3ccccc3)noc2C)cc1`, for which the “activity change, negative = cytotoxicity” value is -1.07% (inactive).

Take `C=CC(C)(O)CO[C@@H]1O[C@H](CO)[C@@H](O)[C@H](O)[C@H]1O` (some centres not stated): the “activity change, negative = cytotoxicity” value was 1.3% (inactive).

Consider `Clc1ccc(CN[C@H]2CCN(c3ncc(Br)cn3)C2)c(Cl)c1`, for which the “activity change, negative = cytotoxicity” value is -7.43% (inactive).

Consider `CC(C)C(=O)c1cn(CC(=O)COc2ccc(Oc3ccccc3)cc2)c2ccc(C(=O)O)cc12`, for which the “activity change, negative = cytotoxicity” value is -4% (inactive).

In the case of `CC(C)C1=CC2=CCC3[C@](C)(CCC[C@@]3(C)C(=O)O)C2CC1O` (some centres not stated), the “activity change, negative = cytotoxicity” value was 3.35% [at 38.5 µM] (inactive).

As to `CC[C@H]1OC(=O)C[C@@H](O)[C@H](C)[C@@H](O[C@@H]2O[C@H](C)[C@@H](O)[C@H](N(C)C)[C@H]2O)[C@@H](CCN2C[C@H](C)C[C@H](C)C2)C[C@@H](C)C(=O)/C=C/C(C)=C/[C@@H]1CO[C@@H]1O[C@H](C)[C@@H](O)[C@@H](OC)[C@H]1OC`, the “activity change, negative = cytotoxicity” value is -0.32% (inactive).

As to `CC(C)NC[C@H](O)COc1ccc(CCOCC2CC2)cc1`, the “activity change, negative = cytotoxicity” value was 1.76% (inactive).

Regarding `CC(=O)OC(C)OC(=O)C(C)c1ccc(-c2ccccc2)c(F)c1` (configuration not stated), the “activity change, negative = cytotoxicity” value is -2.3% (inactive).

For the compound `C=C1C(=O)O[C@H]2[C@H]1[C@@H](OC(=O)C(C)CO)C[C@@]1(C)[C@H](O)CCC(=O)[C@H]21` (some centres not stated), the “activity change, negative = cytotoxicity” value is 1.72% [at 38.5 µM] (inactive).

For the compound `CCC(C)(O)C(O)C(=O)OCc1ccc(O[C@@H]2O[C@H](CO)[C@@H](O)[C@H](O)[C@H]2O)c(OC)c1` (some centres not stated), the “activity change, negative = cytotoxicity” value is -0.326% [at 25.3 µM] (inactive).

Consider `NS(=O)(=O)OC[C@@H]1C[C@@H](n2ccc3c(N[C@H]4CCc5ccccc54)ncnc32)C[C@@H]1O`, for which the Potency is 501 nM (active) and 398 nM (active).

Consider `COc1ccc(C[C@H](N)C(=O)N[C@H]2[C@@H](O)[C@H](n3cnc4c(N(C)C)ncnc43)O[C@@H]2CO)cc1`, for which the Potency was 3.98 µM (active).

As to `C[C@H](NCc1ccc(OCc2ccccc2F)cc1)C(N)=O`, the “activity change, negative = cytotoxicity” value is -5.9% (inactive).

Consider `CC(=O)N[C@H](Cc1ccc(O)cc1)C(=O)N[C@H](CCCN=C(N)N)C(=O)N[C@H](Cc1ccccc1)C(N)=O` (Ac-[dY]-[dR]-[dF]-NH2), for which the “activity change, negative = cytotoxicity” value was -0.249% (inactive).

Turning to `Nc1ncnc2c1ncn2[C@H]1CCCO1`, the “activity change, negative = cytotoxicity” value was 7.19% (inactive).

Regarding `CCC(=O)O[C@]1(C(=O)CCl)[C@@H](C)C[C@H]2[C@@H]3C[C@H](F)C4=CC(=O)C=C[C@]4(C)[C@@]3(F)[C@@H](O)C[C@@]21C`, the “activity change, negative = cytotoxicity” value is 6.16% (inactive).

As to `CCOc1ccc(-c2ccc(Cn3c(CC(C)(C)C(=O)O)c(SC(C)(C)C)c4cc(OCc5ccc(C)cn5)ccc43)cc2)cn1`, the Potency result was “inactive”.

Turning to `CC1OC(OC2C(CO)OC(OCC3OC(OC(=O)C45CCC(C)(C)CC4C4=CCC6C7(C)CCC(OC8OC(C(=O)O)C(O)C(OC9OC(CO)C(O)C(O)C9O)C8O)C(C)(C)C7CCC6(C)C4(C)CC5)C(O)C(O)C3O)C(O)C2O)C(O)C(O)C1O` (configuration not stated), the activity change, negative = cytotoxicity was 0.671% [at 6.55 µM] (inactive).

For the compound `CC1CCC2(C)C(CC(O)C(O)C23CO3)C1(C)CCC1=CC(=O)OC1O` (configuration not stated), the “activity change, negative = cytotoxicity” value is -4.67% [at 38.5 µM] (inactive).
